Pf growth 96h: P. falciparum growth inhibition at 96 hours; P. falciparum luciferase reporter growth, 96 h; Potency, µM (top dose mostly 28.7 µM), most hits filed as inhibitors; 320,000 tested, 6.9% active
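Two parasite generations (96 h, 37 C, 5% CO2) of compound exposure in infected erythrocytes (0.05% parasitemia, 2% hematocrit). Luciferase-reporter P. falciparum; decreased luminescence indicates inhibited growth, aimed at apicoplast-acting delayed death.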
LASV entry inh: inhibitors of Lassa virus binding or cell entry; Lassa virus pseudotype entry inhibition, cell reporter; Potency, µM (series often up to 37.9 µM), actives largely listed as inhibitors; 300,000 tested, 1.2% active; AID 540256; calls by dose curve; tested in HEK293 cells; note: nearly all actives have a fitted effect of over 50% in size
Pf growth 48h: inhibits P. falciparum growth in the first generation, 48 h. 310,000 tested, 5.9% active. Potency, µM (series often up to 28.7 µM), actives largely listed as inhibitors. AID 504832. P. falciparum luciferase growth in erythrocytes, 48 h
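Compounds are pin-transferred into medium, infected erythrocytes (2% hematocrit, 0.1% parasitemia final) are added, and plates sit one parasite generation at 37 C in 5% CO2. Detection reagent is then added and luminescence measured.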
Marburg entry inh: blocks Marburg virus binding to or entry into cells; Potency, µM (series often up to 37.8 µM), actives largely listed as inhibitors; Marburg virus pseudotyped entry inhibition, cell reporter; 300,000 tested, 1.8% active; calls by dose curve; tested in HEK293 cells
HCV inh: HCV inhibition | Huh7.5.1 HCVcc-Cre infection, luciferase reporter, 44 h | Potency, µM (titrated, usually from 41.8 µM), most hits filed as inhibitors | 340,000 tested, 3.4% active
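Infectious HCV cell culture screen: compound-treated cells (1,000/well, pre-plated 4 h) are infected with HCVcc-Cre at roughly 0.5 moi and grown 44 h. Infection is quantified by luciferase signal after 15 min substrate incubation at room temperature.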
HCMV inh: inhibitors of human cytomegalovirus | HFF cells, HCMV-luciferase reporter, 72 h; stronger effect = lower value | activity change, negative = inhibition, % at 57.5 µM | 410,000 tested, 4.5% active | AID 1259415; in the data active = activity change below about -60%; inconclusive = no clear call, values can overlap the other calls; inactive = above about -39%
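After 16 h attachment at 37C, HFF cells received test compound and HCMV-luciferase (1 PFU/cell); reporter luminescence read 72 h later, data normalized against buffer-only and known inhibitor Salinomycin.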
A number is an active result; n = inactive; u = inconclusive; x = no result shown; ! = not confirmed by another sample; [ ] = another dose, or the depositor's remark. Rows were chosen to be rich in hits. Some 14% of all compounds tested hit in one or more screens of this group. Unless noted, calls come from the whole dose curve; as a rule, active = well fitted inhibition curve with a large enough effect; inconclusive = small, poorly fitted or top-dose-only effect, or another doubt; inactive = no such curve, though single readings can be large or run the other way.

SMILES | Pf growth 96h | LASV entry inh | Pf growth 48h | Marburg entry inh | HCV inh | HCMV inh
CC(C#N)Sc1ccc(S(=O)(=O)N2CCCCC2)cn1 (stereo unspecified) | n | x | n | x | n | n
O=C(Nc1cccc(F)c1)c1oc2ccccc2c1NC(=O)C12CC3CC(CC(C3)C1)C2 | x | u | x | n | x | n
COc1cccc(C(c2nnnn2C(C)(C)C)N2CCN(C/C=C/c3ccccc3)CC2)c1OC (stereo unspecified) | x | x | x | x | x | n
COc1cc(OC)c(N(C)S(=O)(=O)c2cccc(C(=O)OCC(=O)c3c[nH]c4ccccc34)c2)cc1Cl | u | u | 1.9µM | u | u | u
Cc1ccc(NCC(=O)N/N=C/c2ccncc2)cc1 | u | n | n | n | n | n
COc1cccc(NC(=O)Cn2c(=O)n(CCC(=O)NC3CCN(Cc4ccccc4)CC3)c(=O)c3ccccc32)c1 | 14.7µM | x | u | x | u | n
CCOc1ccc(CCNC(=O)c2cnc3c(-c4ccc(F)cc4)c(C)nn3c2C)cc1OCC | x | n | x | x | x | n
CC(C)CC(=O)NC(=S)Nc1ccc(NC(=O)c2cccs2)cc1 | 5.2µM | n | x | n | u | n
N#Cc1c2n(c3c(=O)n(Cc4ccccc4Cl)cnc13)CCCC2 | x | u | n | u | 11µM | n
COCCn1c(C)cc(C(=O)COC(=O)c2ccc(S(=O)(=O)N(C)C)cc2)c1C | x | n | x | n | n | -88
Cc1nn(-c2ccccc2)c2sc(C(=O)Nc3ccc(Cl)cc3Cl)cc12 | x | n | x | x | x | n
Cc1nc2ccccc2c(=O)n1NC(=O)c1c(O)c2c(n(CC(C)C)c1=O)CCCC2 | n | n | u | u | u | u
COc1ccc2cc([S+]([O-])Cc3ncc(C)c(OC)c3C)nc2c1 | x | n | x | n | x | x
CC(NCC(=O)Nc1cc(S(=O)(=O)N2CCOCC2)ccc1N1CCOCC1)c1ccco1 (stereo unspecified) | 5.86µM | x | u | x | n | n
Cc1ccc(-c2csc(NC(=O)C[n+]3cc(-c4ccc(C)cc4)n4c3CCC4)n2)cc1 | n | n | u | n | 3.5µM | n
COc1ccc(CCc2cc(OC)cc(=O)o2)cc1 | 1.9µM | x | n | x | n | n
CCOc1ccccc1CN(CCc1ccc2c(c1)OCO2)Cc1cc(OC)c(OC)cc1OC | x | u | x | 10µM | x | n
CC(=O)N1c2ccc3ccccc3c2C(C)CC12CCCCC2 (stereo unspecified) | x | n | x | n | n | n
COc1ccccc1NC(=S)NCCC(c1ccccc1)c1ccccc1 | u | n | n | n | 10µM | u
COc1ccc(-n2c(=O)c3c(c4cc(OC)ccc4n3C)n(Cc3ccc(F)cc3Cl)c2=O)cc1 | x | n | x | x | x | n
CCN(CC)CCN=c1c(C)nc(C#N)c(N)n1O | x | x | x | x | x | n
CC(=O)c1ccccc1NC(=O)COC(=O)c1cc[n+]([O-])cc1 | x | x | x | x | n | n
CN(C)c1ncc(S(=O)(=O)c2ccc(Cl)cc2)c(-c2ccccc2)n1 | u | n | u | n | u | n
O=C(Nc1ccc2c(c1)CCCN2C(=O)c1cccs1)c1ccccc1Cl | x | u | x | x | x | -67
COc1ccc(S(=O)(=O)N2CC(O)CC2C(=O)OCC(=O)Nc2ccc(Cl)cn2)cc1 (stereo unspecified) | 1.5µM | u | n | n | n | n
SMILES | Pf growth 96h | LASV entry inh | Pf growth 48h | Marburg entry inh | HCV inh | HCMV inh
O=C(COc1ccccc1Cl)Nc1ccc(N2CCN(C(=O)c3ccccc3)CC2)cc1 | n | x | u | x | 5.01µM | n
CCCCNC(=O)C1CCC(CNc2nc(=S)[nH]c3ccccc23)CC1 (stereo unspecified) | n | n | n | n | n | n
C=CCn1c(CCNC(=O)c2ccccc2F)nnc1SCC(=O)Nc1nc2ccccc2s1 | 12µM | n | x | n | n | n
CC(=O)Nc1cccc(Nc2cnccn2)c1 | x | x | x | x | x | n
Cc1cccc(OCC(=O)Nc2ccccc2OCc2cc(=O)n3ccccc3n2)c1 | x | n | x | x | x | n
NS(=O)(=O)c1ccc(CCNC(=O)COC(=O)c2nc(Cl)ccc2Cl)cc1 | n | x | n | x | n | u
CCOC(=O)C1CCCN(C2=NC(=O)/C(=C/c3ccc(O)c(OCC)c3)S2)C1 (stereo unspecified) | n | u | u | n | n | n
Cc1ccc(S(=O)(=O)N/N=C/c2cccc([N+](=O)[O-])c2)cc1 | n | n | n | n | n | n
CCC(=O)N1CCc2cc(S(=O)(=O)N3CCN(c4cc(C)ccc4C)CC3)ccc21 | 10.4µM | n | n | n | n | x
CCOc1ccc(C(=O)Nc2ccc(Cl)c(-c3nc4cc(C)cc(C)c4o3)c2)cc1 | x | n | x | n | x | n
COc1ccc(O[C@H]2C=C[C@@H](c3ccccc3)O[C@H]2COC(=O)CCC(C)=NO[C@@H](C)c2cc(-c3c(C)cc(C)cc3C)no2)cc1 | x | x | x | n | x | x
O=c1ccc2cc(S(=O)(=O)NCc3ccc(Cl)cc3)ccc2[nH]1 | x | n | x | x | x | n
COC(=O)c1ccc2nc(-c3ccc(F)cc3)c(Cc3ccsc3)n2c1 | x | x | x | x | x | n
CC(=O)O[C@]1(C(C)=O)CC[C@H]2[C@@H]3C=C(Cl)C4=CC(=O)CC[C@]4(C)[C@H]3CC[C@@]21C | u | n | 12µM | n | u | u
CCOC(=O)c1cccc(NC(=O)/C=C/c2ccc3c(c2)OCO3)c1 | u | u | n | u | 13µM | n
